High-throughput results deposited in PubChem by several laboratories.
CCHF vOTU inh – CCHFV vOTU protease inhibitors, primary screen, biochemical, Pep-AMC substrate, fluorescence | AID 651958, 2012 | Crimean-Congo hemorrhagic fever virus L polyprotein viral ovarian tumor (vOTU) protease … | inhibition, % at 11.5 µM | 370,000 compounds, 0.55% hits; in the data active = inhibition above about 30%; note: 0% = vehicle wells with enzyme and 100% = no enzyme wells
DUSP3 inh – VHR1 phosphatase inhibitors, primary screen, biochemical, absorbance, uHTS. Dual specificity protein phosphatase 3 (Homo sapiens), P51452. recombinant VHR phosphatase, pNPP absorbance. inhibition, % at 13.3 µM. 290,000 compounds, 0.52% hits; in the data active = inhibition above about 50%
PriA SSB inh – inhibitors of Klebsiella pneumoniae PriA binding to SSB C-terminal tail, primary screen, biochemical, AlphaScreen; PriA–SSB C-terminal tail interaction (Klebsiella pneumoniae); inhibition, % at 33 µM; AlphaScreen SSBct-PriA binding, biotinylated peptide; 430,000 compounds, 0.6% hits; AID 1272365, 2023; in the data active = inhibition mostly above about 37%, no sharp cut-off; inactive = mostly below about 20%;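 note: plate controls were negative control peptide for no effect and reference peptide for full effect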
TcdB GH inh – TcdB glycohydrolase inhibitors, primary screen, biochemical, single point, plate reader; TcdB glycohydrolase enzymatic assay; AID 652162, 2013; inhibition, % at 9.99 µM; Toxin B (Clostridioides difficile), P18177; 350,000 compounds, 0.24% hits; in the data active = inhibition above about 10%
BH1578 lux ind – inducers of Vibrio cholerae quorum light production without autoinducers, primary screen, BH1578 luxS cqsA deficient, single point; V. cholerae BH1578 lux reporter, luminescence, 6 h; activation, % at 18.7 µM; 350,000 compounds, 0.16% hits; AID 588436, 2011; in the data active = activation mostly above about 9.7%, no sharp cut-off
SARS 3CLpro inh – SARS-CoV 3CLpro protease inhibitors, primary screen, biochemical, quenched FRET; Replicase polyprotein 1ab (Severe acute respiratory syndrome coronavirus), P0C6X7; recombinant SARS-CoV 3CLpro, quenched FRET peptide cleavage; inhibition, % at 6 µM; 290,000 compounds, 0.14% hits; AID 1706, 2009; in the data active = inhibition above about 12%
* = called active by the depositor; i = inactive; . = no result shown; + = active, no number; ! = not active in a repeat. Compounds with a hit are over-represented: about 1.3% of the library has one in this group of screens.

SMILES | CCHF vOTU inh | DUSP3 inh | PriA SSB inh | TcdB GH inh | BH1578 lux ind | SARS 3CLpro inh
O=C(Nc1cc(S(=O)(=O)N2CCOCC2)ccc1N1CCOCC1)c1ccccc1Cl | 8 | . | 5 | 14* | i | .
CCc1ccc(C(=O)OCC(=O)N2CCCCCC2)cc1 | 0 | . | -15 | -2 | 3 | .
O=c1cc(-c2ccccn2)nc(-c2ccccn2)[nH]1 | . | . | 152* | . | . | .
Clc1ccc(-c2nnc(SCc3ccccn3)o2)s1 | . | . | -5 | . | . | .
N#Cc1nc(-c2ccc(F)cc2)oc1N1CCCCCC1 | . | . | 112* | . | . | .
O=C(NCCc1ccc(Cl)cc1)C1CCN(S(=O)(=O)c2ccc(Br)s2)CC1 | -4 | -18 | -13 | 16* | i | 3
Cn1c(=O)oc2cc(S(=O)(=O)N3CCCC(C(=O)NCc4ccc5c(c4)OCO5)C3)ccc21 (stereo not drawn) | 5 | 67 | -19 | 1 | 0 | -4
COc1ccc(OCc2nc(C#N)c(NCCCn3ccnc3)o2)cc1 | 9 | 3 | -7 | 0 | -1 | 1
Cc1cc(N(CCO)CCO)ccc1N=Nc1cc(F)ccc1F | 22 | 33 | 75* | 3 | i | 4
CC(C(=O)N1CCCc2c1c(=O)oc1ccc(O)cc21)N1CCc2ccccc2C1 (stereo not drawn) | . | 56* | -24 | . | i | 0
CN(C)CCN(C(=O)c1ccc2c(c1)OCCO2)c1nc2cc3c(cc2s1)OCO3 | 3 | -15 | 14 | 1 | 0 | 0
CCc1[nH]nc(C(=O)N2CCCC(C(=O)c3cccc(C(F)(F)F)c3)C2)c1C (stereo not drawn) | 25 | 52* | -10 | 1 | 0 | -4
CNC(=O)NC(=O)CSc1cccc2cccnc12 | . | . | 58 | . | . | .
CNC(=O)N(O)C1N(/N=C/c2ccc(SC)cc2)C(=S)SC1(C)C (stereo not drawn) | -9 | 10 | . | 10* | i | -3
CCCCCCCCCCCCCCSCc1ccc(O)c2ncccc12 | . | . | 57 | . | . | .
OCCN(Cc1nc(-c2ccc3c(c2)OCO3)no1)Cc1cccs1 | -7 | 58* | -5 | 2 | 0 | 2
Cc1cc(C)n(CC(=O)N2CCCC(C(=O)c3cccc(OC(C)C)c3)C2)n1 (stereo not drawn) | 2 | 52* | -4 | 1 | 0 | 4
O=C(Nc1cccc(-c2nn[nH]n2)c1)c1ccc(Br)s1 | 3 | -6 | 116* | 1 | 0 | 2
Cc1ccc(CSc2nc3nc(C)cc(C)c3c(=O)[nH]2)cc1 | -10 | -8 | -6 | 13* | 0 | 1
Cc1ccc(NNC(=O)c2ccno2)cc1Cl | -17 | -2 | -5 | 73* | i | -3
CCOc1ccccc1NC(=O)CN1CCN(c2nccn2-c2cccc(Cl)c2)CC1 | . | . | 59* | . | . | .
Cc1onc(-c2ccccc2)c1C(=O)NC(=S)NNC(=O)c1ccccc1O | 12 | 2 | 64* | 0 | -2 | -1
CCOc1ccccc1N(C)S(=O)(=O)c1ccc2c(c1)CC(C)N2C(=O)C1CC1 (stereo not drawn) | -2 | 50* | -11 | 1 | -5 | -4
CCC12CN3CC(CC)(CN(C1)C3c1cccnc1)C2=O (stereo not drawn) | -5 | 19 | -12 | . | 17* | -2
O=C(N/N=C/c1cccc2nccnc12)c1ccncc1 | 5 | -10 | + | 0 | -1 | -3
SMILES | CCHF vOTU inh | DUSP3 inh | PriA SSB inh | TcdB GH inh | BH1578 lux ind | SARS 3CLpro inh
CCOc1ccc(-n2nnc3c(N4CCN(C(=O)c5ccccc5C(F)(F)F)CC4)ncnc32)cc1 | . | . | 4 | . | . | .
COCCCn1c(N)c(C(=O)Nc2ccccc2)c2nc3ccccc3nc21 | -6 | 8 | -42 | 1 | 0 | -1
O=C(Nc1ccc2c(c1)N(C(=O)C1CC1)CC2)c1ccc(-c2ccsc2)cc1 | . | . | -3 | . | . | .
Cc1cccc(-n2nnc(C(=O)NC3CCCc4ccccc43)c2N)c1 (stereo not drawn) | 12 | 52* | 2 | . | -4 | -3
COc1ccc(N2CCN(C(=O)CN3C(=O)NC4(CCCc5ccccc54)C3=O)CC2)cc1 (stereo not drawn) | -2 | . | 4 | 0 | -2 | .
N#Cc1nc(COc2ccccc2)oc1N1CCOCC1 | 3 | -5 | 7 | -1 | 0 | 4
Cc1onc(-c2ccccc2)c1C(=O)NC(=S)NNC(=O)c1ccc(O)cc1O | 7 | 2 | 31 | . | -1 | 5
CC(=O)Nc1ccc(-c2csc(Nc3ccccn3)n2)cc1 | 0 | 29 | 14 | -2 | 0 | 1
Cn1nc(C(=O)N2CCN(c3ccc(F)c(Cl)c3)CC2)ccc1=O | . | . | 13 | . | . | .
Cc1cc2ncc(NS(=O)(=O)c3cn(C)cn3)cn2n1 | . | . | -14 | . | . | .
O=c1c2ccccc2nc2sc(Nc3ccc(F)c(Cl)c3)nn12 | . | . | 13 | . | . | .
C[C@H](CO)N1C[C@H](C)[C@H](CN(C)Cc2ccc(Oc3ccccc3)cc2)Oc2cc(-c3ccncc3)ccc2S1(=O)=O | . | . | . | 17* | . | .
CCCNC(=S)NNC(=O)c1cc(-c2cccnc2)nc2ccccc12 | 10 | 13 | -11 | 0 | i | 3
COc1cc(-c2cc(OC)c(O)c(OC)c2)cc(OC)c1O | -3 | . | -1 | -6 | i | .
Cc1ccc(C)c(NC(=O)CSc2n[nH]c(-c3ccccn3)n2)c1 | 10 | 17 | 80* | 0 | 0 | -5
CCCN1CCCc2cc(CCNS(=O)(=O)c3ccc(C)c(C)c3)ccc21 | . | . | 61* | . | . | .
CC(C)S(=O)(=O)c1nsc2nc(=O)c(C=C3C=Nc4ccccc43)c(N)n12 | . | . | -2 | . | . | .
COC(=O)c1[nH]c2ccc(C)cc2c1NS(=O)(=O)c1ccc(OC)cc1OC | . | . | 57* | . | . | .
COc1cc(=O)n(C)cc1C(=O)NC(c1cccnc1)C1CCOCC1 (stereo not drawn) | . | . | 0 | . | . | .
O=C(NCc1ccc(F)cc1)C(=O)NCc1ccsc1 | . | . | 5 | . | . | .
CCCCCN(C(=O)NC(=O)Nc1ccc(S(=O)(=O)Nc2nc(C)cc(C)n2)cc1)S(=O)(=O)c1ccc(C)cc1 | . | . | -7 | . | . | .
COC(=O)c1cccc2nc3c(C(C)O)cccc3nc12 (stereo not drawn) | 15 | 14 | 42* | 0 | 0 | .
Cc1onc(-c2c(Cl)cccc2Cl)c1C(=O)Nc1ccc2c(c1)OCCO2 | 4 | 14 | -13 | . | i | 0
Cc1cccc(NCc2ccc(O)c3ncccc23)c1C | 9 | 22 | 60* | 0 | 0 | -5
CC(=O)c1c[nH]c(C(=O)NCc2cccc(C(F)(F)F)c2)c1 | -5 | 53* | -11 | 1 | 0 | -9
SMILES | CCHF vOTU inh | DUSP3 inh | PriA SSB inh | TcdB GH inh | BH1578 lux ind | SARS 3CLpro inh
CC1(C)OC(=O)CC1C(=O)Nc1nc(-c2ccccn2)cs1 (stereo not drawn) | . | . | 104* | . | . | .
CCCCn1c(N)c(N(CCOC)C(=O)CSCc2cccc(C)c2)c(=O)[nH]c1=O | -3 | . | 49* | 0 | -1 | .
CN(C)/C=C(\C#N)C(=O)Nc1ccc(O)cc1F | 6 | 22 | -6 | 19* | 0 | 2
CCc1noc(C)c1C(=O)N(C)CC(=O)Nc1ccc(Cl)c(Cl)c1 | -8 | . | -14 | 1 | -10 | .
O=C(c1cccnc1)N1CCc2ccccc2C1 | 9 | 51* | -11 | . | 2 | 1
COc1cc(O)oc1C=Nc1ccc(Cl)cc1 | 6 | 39 | 5 | . | 26* | 2
COc1ccccc1CCNC(=O)CCc1c(C)nn(-c2nc(C)c(C)c(=O)[nH]2)c1C | . | . | -8 | . | . | .
Cn1cc(S(=O)(=O)CC(=O)Nc2ccc(Br)cc2)c2ccccc21 | 8 | 12 | -20 | 3 | 0 | -4
